# Measured values as given in paper PMC10812921, “Transcriptional Coactivator BOB1 (OBF1, OCA-B) Modulates the Specificity of DNA Recognition by the POU-Domain Factors OCT1 and OCT2 in a Monomeric Configuration”.
# Biological target: POU1 (OCT1 POU domain) (human, UniProt P14859 260-458)
# Experiment: EMSA-SELEX-seq; no BOB1; 20 mM Tris-HCl pH 7.6, 140 mM NaCl, 10% glycerol, 0.5 mM EDTA, 0.05% Triton X-100, 0.1 mg/mL BSA, 0.1 mg/mL poly(dI-dC), 5 mM DTT, room temperature, 20 min; high values mean tight binding
# Details: protein: recombinant; dsDNA, one strand shown
# Outline: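 After expression in E. coli BL21, tagged POU-domain proteins were purified under denaturing conditions and then renatured. Each binding reaction held 30 ng protein and 300 ng of a PCR-amplified double-stranded random 35-nt library in 20 μL Tris–HCl pH 7.6 binding buffer, with or without 28 ng coactivator protein, for 20 min at RT. Bands holding complexes were cut from native 6% PAGE, eluted and PCR-amplified across four rounds, and the output was Illumina-sequenced. The value given for binding preference is the share, in percent, of sequenced 8-mers fitting a motif pattern.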
# Chain of POU1 (OCT1 POU domain) (P14859 260-458): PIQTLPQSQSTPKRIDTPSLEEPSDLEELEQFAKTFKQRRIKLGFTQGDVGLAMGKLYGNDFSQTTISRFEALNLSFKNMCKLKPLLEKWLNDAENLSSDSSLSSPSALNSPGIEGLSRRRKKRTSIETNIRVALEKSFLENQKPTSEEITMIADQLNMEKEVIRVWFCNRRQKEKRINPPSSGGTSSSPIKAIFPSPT
row,Sequence,binding signal
1,AACTTAAG,0.0351 % of ANNNNAAN 8-mers
2,AGTGGAAT,0.0995 % of ANNNNAAN 8-mers
3,ATGCAAAA,1.5 % of ANNNNAAN 8-mers
4,ACATCAAT,0.0435 % of ANNNNAAN 8-mers
5,AAGTAAAC,0.0477 % of ANNNNAAN 8-mers
6,ACATAAAC,0.087 % of ANNNNAAN 8-mers
7,ACAATAAG,0.0339 % of ANNNNAAN 8-mers
8,ATTATAAT,0.94 % of ANNNNAAN 8-mers
9,ATCGTAAA,0.0553 % of ANNNNAAN 8-mers
10,ATTGCAAG,0.0271 % of ANNNNAAN 8-mers
11,AGCTCAAT,0.037 % of ANNNNAAN 8-mers
12,ACAAGAAC,0.0214 % of ANNNNAAN 8-mers
13,ATTTCAAA,0.0866 % of ANNNNAAN 8-mers
14,ACGGCAAG,0.0206 % of ANNNNAAN 8-mers
15,ACTTAAAT,0.0767 % of ANNNNAAN 8-mers
16,AACCAAAA,0.0522 % of ANNNNAAN 8-mers
17,ATGGGAAG,0.0652 % of ANNNNAAN 8-mers
18,AATGGAAA,0.242 % of ANNNNAAN 8-mers
19,AATGCAAT,0.0862 % of ANNNNAAN 8-mers
20,ACTCCAAG,0.0191 % of ANNNNAAN 8-mers

row,Sequence,binding signal
1,ACCAGAAC,0.013 % of ANNNNAAN 8-mers
2,AAGCAAAT,0.378 % of ANNNNAAN 8-mers
3,AACTCAAA,0.0397 % of ANNNNAAN 8-mers
4,ATAGGAAC,0.0339 % of ANNNNAAN 8-mers
5,ACCGCAAT,0.0164 % of ANNNNAAN 8-mers
6,AGAAGAAG,0.029 % of ANNNNAAN 8-mers
7,ATGGAAAG,0.148 % of ANNNNAAN 8-mers
8,AAAACAAC,0.0362 % of ANNNNAAN 8-mers
9,AGACGAAT,0.0461 % of ANNNNAAN 8-mers
10,AAACCAAA,0.0538 % of ANNNNAAN 8-mers
11,AAGTGAAC,0.0233 % of ANNNNAAN 8-mers
12,ACTGTAAG,0.0225 % of ANNNNAAN 8-mers
13,AGCTTAAC,0.0194 % of ANNNNAAN 8-mers
14,AACTTAAA,0.0526 % of ANNNNAAN 8-mers
15,ACAGAAAA,0.0389 % of ANNNNAAN 8-mers
16,AGGAAAAG,0.1 % of ANNNNAAN 8-mers
17,AACCTAAG,0.0256 % of ANNNNAAN 8-mers
18,ACGACAAG,0.0175 % of ANNNNAAN 8-mers
19,AGTGCAAT,0.0347 % of ANNNNAAN 8-mers
